The text below walks through data of PubChem BioAssay AID493185 (National Center for Advancing Translational Sciences (NCATS), 2011).

Activity calls are given as the source filed them. Where a call stands in place of a potency, no number is given. Calls come from the whole dose curve; as a rule, active = well fitted activation curve with a large enough effect; inconclusive = small, poorly fitted or top-dose-only effect; inactive = no such curve, though single readings can be large or run the other way.
Potency is the fitted concentration of half-maximal effect.

This experiment can be described thus: Counterscreen for Identifying a Potential Treatment of Ataxia-Telangiectasia: Hit Validation. The note with it: cell-free AlphaLISA/AlphaScreen artifact counterscreen, PBS only, no cells; series mostly up to 76.9 µM. The text has this:
NIH Chemical Genomics Center [NCGC]
NIH Molecular Libraries Probe Centers Network [MLPCN]
Assay Submitter (PI): Wei Zheng and Yosef Shiloh
Ataxia-telangiectasia (A-T) is a devastating and progressive disease for which, there is no cure. Although A-T is a multisystem disease, it is stereotyped characterized by its neurological symptoms such as truncal ataxia, due to cerebellar cortical degeneration of the Purkinje and granule cells. Other symptoms of A-T are telangiectasias (dilated blood vessels), primary immunodeficiency, marked sensitivity to ionizing radiation (IR), chromosomal instability and predisposition to cancer.
The underlying genetic cause of A-T is null mutations in the ATM (A-T mutated) gene. ATM is a nuclear serine/threonine kinase that functions as a master regulator of the cellular responses to double strand breaks (DSBs) in the DNA. Upon activation by DSBs, ATM phosphorylates a plethora of downstream targets, including KAP-1 on […]. KAP-1 phosphorylation occurs shortly in response to DSBs and mediates global chromatin relaxation, which facilitates DSB repair. To screen for small molecules that will compensate for the loss of ATM in cells derived from A-T patients, we monitored KAP-1 phosphorylation as a readout for ATM-like activity using an AlphaLISA assay.
3. Library compounds, 23 nl, 76.7 - 0.61uM dilution series final concentration
4. Incubation, 60 min, 37C, 5% CO2, 95% humidity
6. Incubation, 30 min, 37C, 5% CO2, 95% humidity
7. Reagent, 1 ul, Premixed detection reagents and lysis buffer
8. Reagent, 1 ul, 0.6% Antifoam A
9. Incubation, 6 hr, 25C, 95% humidity
10. Readout, EnVision, EnVision plate reader. AlphaScreen 1536-well protocol
PBS was dispensed into medium-binding white solid-bottom tissue culture treated Kalypsys plates with a Multidrop dispenser. Detection reagent and lysis buffer was 3.75nM Rab-a-pKAP1 antibody bound to 75 ng/ul AlphaScreen SA donor bead, 3.75 nM Biot-M-a-KAP1 antibody bound to AlphaLISA protein A acceptor bead, 0.5x protease inhibitor cocktail and 0.25x PerkinElmer lysis buffer. EnVision protocol for 1536-well AlphaScreen read (30ms excitation, 100ms read), about 10 min/plate. This assay is similar to the primary screen but is without cells. It aims to identify artifacts of the assay platform and unspecific hits.
On to `CCOC(=O)CNS(=O)(=O)Cc1ccccc1`, for which the Potency entry was “inactive”.

As to `COCCCNC(=O)c1c[nH]c2ccc(S(=O)(=O)N(C)c3ccccc3C)cc2c1=O`, the Potency entry was “inactive”.

Consider `CC(=O)c1ccc([N+](=O)[O-])c(CS(=O)(=O)c2ccc(Cl)cc2)c1`, for which the Potency result is “inactive”.

In the case of `COc1ccc(-c2nn(-c3ccccc3)cc2/C=C/C(=O)O)cc1[N+](=O)[O-]`, the Potency result was “inactive”.

`COc1cccc(OC)c1C(=O)NC(=O)Nc1c(C)cccc1C`: the Potency entry was “inactive”.

Consider `CC(C)(C)n1nc2c(c1NC(=O)C1CC(=O)N(c3ccc(Cl)cc3)C1)CS(=O)(=O)C2` (stereo not given), for which the Potency result was “inactive”.

Consider `COc1ccc2nc(C)cc(Nc3ccc(C(=O)O)cc3)c2c1`, for which the Potency result was “inactive”.

Consider `CCOc1cccc(-c2nnc(SCC(=O)Nc3cc(C)ccc3OC)n2N)c1`, for which the Potency entry is “inactive”.

As to `CC(CCc1ccccc1)NC(=O)COC(=O)c1ccc(F)cc1` (stereo not given), the Potency result was “inactive”.

For the compound `COc1ccc(-n2c(=S)[nH]c3ccccc3c2=S)cc1`, the Potency entry was “inactive”.

With `O=C(c1ccc(F)cc1)N1CCC(c2ccccc2)C1` (stereo not given), the Potency result is “inactive”.

On to `O=C1C(Cl)=C(Nc2ccccc2)C(=O)c2ccccc21`, for which the Potency result was “inactive”.

Turning to `COc1cccc(C(=O)NOCc2ccc(C)cc2)c1OC`, the Potency entry is “inactive”.

For `O=C(Nc1ccc([N+](=O)[O-])cc1)c1cc2ccccc2nc1Cl`, the Potency entry is “inactive”.

`O=C(Nc1ccccc1Oc1ccccc1)c1cccs1`: the Potency entry was “inactive”.

As for `Cc1ccc(C(=O)c2c(C)oc3c2C(=O)C(=O)c2ccccc2-3)cc1`, the Potency result was “inactive”.

On to `O=C(CN1CCN(Cc2ccccc2)CC1)Nc1ccc(Cl)cc1`, for which the Potency result is “inactive”.

As for `COc1ccc(CNC(=O)CN2C(=O)CSc3ccc(S(=O)(=O)N4CCOCC4)cc32)c(OC)c1`, the Potency entry is “inactive”.

Turning to `CCC(C)Nc1nc(N)c([N+](=O)[O-])c(NCCO)n1` (stereo not given), the Potency entry is “inactive”.

In the case of `N#CCN1C(=O)C(=O)N(Cc2cccc(Cl)c2)C1=O`, the Potency result was “inactive”.

On to `O=C1C2C3C=CC(CC3)C2C(=O)N1c1cccc(Br)c1` (stereo not given), for which the Potency entry was “inactive”.

On to `COc1ccc(Oc2ncnc3c2oc2ccc(Br)cc23)cc1`, for which the Potency result is “inactive”.

As to `Cc1c(Cc2ccccc2)c(NCCCO)n2c(nc3ccccc32)c1C#N`, the Potency entry is “inactive”.

Take `Cc1oc2c(c(C)cc3oc(=O)c(CC(=O)NCC(=O)NCC(=O)O)c(C)c32)c1C`: the Potency entry was “inactive”.

On to `O=C(NC(=O)c1c(F)cccc1F)Nc1ccccc1SC(F)F`, for which the Potency entry is “inactive”.

`Cc1ccc2c(c1)sc(=NC(=O)C1CC1)n2C`: the Potency entry is “inactive”.

For `CNC(=O)c1ccc(-c2sc3nc(N4CCOCC4)c4c(c3c2N)CC(C)(C)OC4)o1`, the Potency is 46.3 µM (active).

Regarding `CC(C)(C)C1CCC2(CC1)SCC(=O)N2c1ccccc1` (stereo not given), the Potency result is “inactive”.

For the compound `O=C(O)c1ccc(-c2nc3ccccc3s2)o1`, the Potency entry is “inactive”.

Regarding `CCn1nc(C)c(CNC(=O)c2cc(COc3ccc(F)cc3Cl)on2)c1C`, the Potency entry is “inactive”.

As to `CNC(=O)Cc1csc2ccc(C)cc12`, the Potency entry is “inactive”.

For the compound `CC(=O)Nc1ccc(NC2=CC(=O)c3ccccc3C2=O)cc1`, the Potency result is “inactive”.

As to `COc1ccc2c(c1)c(N=NC(N)=S)c(O)n2CC(=O)c1ccccc1`, the Potency result is “inactive”.

For the compound `CCC(Oc1ccccc1)C(=O)N(C)CC(=O)N(CC(C)C)c1c(N)n(CC(C)C)c(=O)[nH]c1=O` (stereo not given), the Potency result was “inactive”.

With `CCn1c(SCc2cccc(F)c2)nnc1-c1ccncc1`, the Potency entry was “inactive”.

As for `CCC(C)NC(=O)c1cn(CCOC)c(=O)c2c1c1ccccc1n2C` (stereo not given), the Potency entry is “inactive”.

For `CCS(=O)(=O)c1ccc(C(=O)Nc2ccccc2)c(Cl)c1Cl`, the Potency entry was “inactive”.

Take `O=C(NCCCN1CCOCC1)c1ccc2c(c1)N(Cc1cccc(F)c1)C(=O)c1ccccc1S2`: the Potency entry is “inactive”.

`Cn1cnc([N+](=O)[O-])c1SCCO`: the Potency entry is “inactive”.

For the compound `C(=N\Nc1ccccn1)/c1c[nH]c2ccccc12`, the Potency result was “inactive”.
